# Records with an inconclusive call do not appear. For some of these results: Results with a measured potency or affinity are listed apart. The source made the active and inactive calls. Unless noted, how the calls were made is not given here.
# How the values were obtained:
# [1] = polyglutamine-triggered caspase-3 activation inhibitors, cell-based (AID 1583); conditions: polyglutamine-induced caspase-3 activation, cell assay; stronger effect = higher value;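 tested at 10 µM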
# [2] = suppressors of polyQ aggregation in yeast, 75Q-TubU reporter (AID 1593); conditions: Yeast 75Q polyglutamine aggregation reporter
# [3] = rescue of polyQ-huntingtin neuronal dysfunction in worms, whole organism, C. elegans mechanosensory neurons, N-terminal huntingtin (AID 1599); conditions: touch response, stronger effect = higher value
# [4] = inhibitors of mitochondrial cytochrome c release, biochemical, purified mitochondria (AID 1603); conditions: stronger effect = lower value;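 further: mouse liver mitochondria challenged with calcium chloride; signal normalized to the plate average as 100%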
# [5] = inhibitors of polyQ protein aggregation (AID 1604); conditions: polyglutamine-induced protein aggregation inhibition assay; stronger effect = higher value; tested at 2.5 µM
# [6] = enhancers of glutamate uptake in motor neurons, MN-1 cell line (AID 1612); conditions: MN-1 motor neuron cells, stronger effect = higher value;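 further: tested at 1 µM final; 0% = mean of DMSO vehicle wells on each plate; positive means more glutamate uptake than control and negative means less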
# [7] = suppressors of polyglutamine aggregation in yeast, 75Q-TubH (AID 1616); conditions: S. cerevisiae 75Q-TubH polyglutamine aggregation suppression; stronger effect = higher value
# [8] = hESC survival regulators, cell-based (AID 493140); conditions: human embryonic stem cell survival screen; stronger effect = higher value;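 further: cells exposed to compounds for four days before counting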
# [9] = circadian clock period modulators, cell-based, LOPAC library, luminescence reporter (AID 2774); conditions: circadian reporter cells, at 7 µM, actives lie on both sides;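 further: values are relative to mean of DMSO wells on each plate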
# [10] = reducers of polyQ inclusions in PC12 cells, cell-based, NGF-treated PC12, GFPQ80 (AID 1614); conditions: PC12 NGF-treated GFP-polyQ80 inclusion reduction;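 further: lower means fewer inclusions and 0 means no inclusions at all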
# [11] = target: ATP-dependent translocase ABCB1 (Homo sapiens) (UniProt P08183); test: MDR1 (ABCB1) efflux transporter inhibition, cell-based (AID 377; in the data active means fluorescence slope change above about 50%); conditions: MDR1-expressing cells, fluorescent substrate accumulation slope; stronger effect = higher value; concentration not given here
# Sequence of ATP-dependent translocase ABCB1 (Homo sapiens) (P08183 whole entry, looked up): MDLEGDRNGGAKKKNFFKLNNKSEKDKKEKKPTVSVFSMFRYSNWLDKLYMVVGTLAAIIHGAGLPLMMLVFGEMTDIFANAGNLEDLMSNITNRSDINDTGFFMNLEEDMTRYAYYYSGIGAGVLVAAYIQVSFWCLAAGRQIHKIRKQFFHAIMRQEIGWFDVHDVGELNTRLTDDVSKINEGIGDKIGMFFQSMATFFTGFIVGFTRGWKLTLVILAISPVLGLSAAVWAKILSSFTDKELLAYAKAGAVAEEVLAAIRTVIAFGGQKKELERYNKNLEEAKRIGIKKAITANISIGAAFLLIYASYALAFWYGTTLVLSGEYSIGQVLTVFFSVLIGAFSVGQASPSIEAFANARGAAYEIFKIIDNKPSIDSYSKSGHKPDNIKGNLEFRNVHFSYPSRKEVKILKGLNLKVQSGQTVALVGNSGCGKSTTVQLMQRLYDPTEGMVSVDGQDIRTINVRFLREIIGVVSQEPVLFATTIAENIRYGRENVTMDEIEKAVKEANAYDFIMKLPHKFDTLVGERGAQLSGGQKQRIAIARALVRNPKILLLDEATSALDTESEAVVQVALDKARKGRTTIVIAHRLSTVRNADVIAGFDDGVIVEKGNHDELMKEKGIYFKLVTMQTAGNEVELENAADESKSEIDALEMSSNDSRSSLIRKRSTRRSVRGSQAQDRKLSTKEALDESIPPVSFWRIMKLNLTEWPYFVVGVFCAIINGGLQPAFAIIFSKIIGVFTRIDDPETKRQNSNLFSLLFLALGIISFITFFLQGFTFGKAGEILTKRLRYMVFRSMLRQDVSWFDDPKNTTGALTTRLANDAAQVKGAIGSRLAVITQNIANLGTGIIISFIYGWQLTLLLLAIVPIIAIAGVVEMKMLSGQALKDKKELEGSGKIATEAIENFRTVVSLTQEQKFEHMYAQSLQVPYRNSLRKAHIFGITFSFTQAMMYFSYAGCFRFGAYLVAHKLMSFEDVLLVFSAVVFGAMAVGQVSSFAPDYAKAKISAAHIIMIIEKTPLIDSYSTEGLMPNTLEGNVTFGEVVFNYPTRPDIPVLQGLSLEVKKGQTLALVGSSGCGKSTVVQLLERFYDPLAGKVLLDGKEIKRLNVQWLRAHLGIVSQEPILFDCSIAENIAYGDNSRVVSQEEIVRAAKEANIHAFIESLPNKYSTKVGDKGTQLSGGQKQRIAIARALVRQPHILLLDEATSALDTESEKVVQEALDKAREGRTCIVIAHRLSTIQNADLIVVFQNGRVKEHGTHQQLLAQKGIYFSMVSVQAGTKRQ
# [12] = antimalarial activity against Dd2 strain (AID 2302;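 active means growth inhibition above 50% at the single 2 µM test dose, taken to imply half-maximal potency below 2 µM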;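 further: 0% = DMSO untreated growth and 100% = chloroquine plus artemisinin killed control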); conditions: P. falciparum Dd2 in RBCs, LDH growth readout, 72 h; at 2 µM; stronger effect = higher value
# [13] = HepG2 cytotoxicity, primary screen, cytotoxicity control for P. falciparum antimalarial project, cell-based, ATP luminescence (AID 2303;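 active means inhibition above 50%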;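 further: 0% = DMSO wells and 100% = digitonin-killed cells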); conditions: HepG2 viability, 24-48 h, at 10 µM, stronger effect = higher value
# [14] = target: L-lactate dehydrogenase (Plasmodium falciparum (isolate CDC / Honduras)) (UniProt Q27743); test: PfLDH activity inhibition – cell lysate, 3D7 strain, counter-screen for P. falciparum growth inhibition project (AID 2304);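 further: 0% = vehicle and 100% = reference inhibitor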; conditions: P. falciparum 3D7 crude extract, LDH APAD/NBT absorbance; at 2 µM; stronger effect = higher value
# Sequence of L-lactate dehydrogenase (Plasmodium falciparum (isolate CDC / Honduras)) (Q27743 whole entry, looked up): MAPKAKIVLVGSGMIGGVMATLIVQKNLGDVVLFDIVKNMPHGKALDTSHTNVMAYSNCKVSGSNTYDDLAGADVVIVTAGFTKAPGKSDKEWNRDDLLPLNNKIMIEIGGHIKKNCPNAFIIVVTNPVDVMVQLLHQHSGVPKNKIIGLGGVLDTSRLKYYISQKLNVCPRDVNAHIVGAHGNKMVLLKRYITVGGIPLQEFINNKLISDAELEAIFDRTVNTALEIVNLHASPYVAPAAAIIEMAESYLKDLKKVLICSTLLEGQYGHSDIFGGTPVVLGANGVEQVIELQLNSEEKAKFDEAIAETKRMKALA
# [15] = inhibition of 3D7 malaria parasite growth – strain 3D7 (AID 2306);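 further: 0% = DMSO wells and 100% = chloroquine plus artemisinin control wells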; conditions: P. falciparum 3D7 erythrocytic growth, LDH absorbance, 72 h; at 2 µM; stronger effect = higher value
smiles,measurement,setting,value
CCCCC1C(=O)N(c2ccccc2)N(c2ccc(O)cc2)C1=O (stereo unspecified),inhibition,[1],-30.1%
same,score,[2],0.89
same,rescue above control,[3],-3.48
same,cytochrome c release ratio,[4],0.98
same,inhibition of aggregation,[5],61%
same,glutamate uptake change,[6],5.7%
same,aggregation suppression score,[7],0.77
same,survival,[8],4 (inactive)
CCN(CC)C(C)CN1c2ccccc2Sc2ccccc21 (stereo unspecified),inhibition,[1],-20.5%
same,score,[2],1.11
same,rescue above control,[3],-4.48
same,cytochrome c release ratio,[4],0.98
same,inhibition of aggregation,[5],54.5%
same,glutamate uptake change,[6],47.6%
same,aggregation suppression score,[7],1.19
same,survival,[8],4.08 (inactive)
O=C1CCc2cc(OCCCCc3nnnn3C3CCCCC3)ccc2N1,period change,[9],0.02 h (inactive)
O=C1C(O)=C(O)C(=O)C(O)=C1O,inhibition,[1],0.61%
same,score,[2],0.92
same,rescue above control,[3],-5.82
same,cytochrome c release ratio,[4],1.43
same,inhibition of aggregation,[5],8.97%
same,glutamate uptake change,[6],5.54%
same,aggregation suppression score,[7],1.42
same,survival,[8],4.75 (inactive)
COc1ccc(C(=O)c2ccccc2)c(O)c1,inhibition,[1],16.9%
same,score,[2],0.23
same,rescue above control,[3],9.82
same,cytochrome c release ratio,[4],1.17
same,inhibition of aggregation,[5],35%
same,glutamate uptake change,[6],5.28%
same,aggregation suppression score,[7],0.225
same,survival,[8],3.25 (inactive)
CC1=NN(c2ccccc2)C(=O)C1,inhibition,[1],-19.6%
same,score,[2],1.27
same,cytochrome c release ratio,[4],0.94
same,inhibition of aggregation,[5],10.2%
same,glutamate uptake change,[6],-0.14%
same,inclusion score,[10],2
same,aggregation suppression score,[7],0.985
C[C@@](Cc1ccc(O)c(O)c1)(NN)C(=O)O,period change,[9],0.03 h (inactive)
Cc1cc2cc3c(C)cc(=O)oc3c(C)c2o1,fluorescence slope change,[11],18.1% (inactive)
same,inhibition,[1],-5.8%
same,score,[2],0.49
same,cytochrome c release ratio,[4],1.2
same,inhibition of aggregation,[5],74.1%
same,glutamate uptake change,[6],-15.5%
same,inclusion score,[10],2
same,aggregation suppression score,[7],0.635
same,survival,[8],6 (inactive)
COc1ccccc1OCC(O)CN1CCN(CC(=O)Nc2c(C)cccc2C)CC1 (stereo unspecified),period change,[9],0 h (inactive)
Cc1cc(O)cc(C)c1Cl,inhibition,[1],0.93%
same,score,[2],0.53
same,cytochrome c release ratio,[4],5.53
same,inhibition of aggregation,[5],81.6%
same,glutamate uptake change,[6],-5.88%
same,aggregation suppression score,[7],0.248
O=C(Nc1cccc(C2=NCCN2)c1)Nc1cccc(C2=NCCN2)c1,growth inhibition,[12],99% (active)
same,inhibition,[13],16% (inactive)
same,inhibition,[14],7% (inactive)
same,growth inhibition,[15],98% (active)
CCN(CC)Cc1cc(Nc2ccnc3cc(Cl)ccc23)ccc1O,fluorescence slope change,[11],54.8% (active)
same,growth inhibition,[12],99% (active)
same,inhibition,[13],-2% (inactive)
same,inhibition,[14],3% (inactive)
same,growth inhibition,[15],102% (active)
same,survival,[8],6.17 (inactive)
O=c1c(-c2ccc(O)cc2)coc2cc(O)cc(O)c12,period change,[9],0 h (inactive)
CCCCCCCCNC(C)C(O)c1ccc(SC(C)C)cc1 (stereo unspecified),inhibition,[1],71.7%
same,score,[2],-1.11
same,rescue above control,[3],0
same,cytochrome c release ratio,[4],0.61
same,inhibition of aggregation,[5],63%
same,glutamate uptake change,[6],-7.34%
same,aggregation suppression score,[7],0.0242
same,survival,[8],0.25 (inactive)
CCCCC(CC)CN=C(N)NC(N)=NCCCCCCN=C(N)NC(N)=NCC(CC)CCCC (stereo unspecified),fluorescence slope change,[11],152% (active)
same,score,[2],-1.46
same,rescue above control,[3],0
same,cytochrome c release ratio,[4],26.4
same,inhibition of aggregation,[5],88%
same,glutamate uptake change,[6],-50.4%
same,aggregation suppression score,[7],-0.456
same,survival,[8],0.25 (inactive)
CC(=O)[C@]1(O)Cc2c(O)c3c(c(O)c2[C@@H](O[C@H]2C[C@H](N)[C@H](O)[C@H](C)O2)C1)C(=O)c1ccccc1C3=O,period change,[9],-1.6 h (inactive)
CN1CCC(=C2c3ccccc3Sc3ccccc32)CC1,fluorescence slope change,[11],107% (active)
same,inhibition,[1],-31.4%
same,score,[2],1.33
same,cytochrome c release ratio,[4],1.44
same,inhibition of aggregation,[5],88.8%
same,glutamate uptake change,[6],7.96%
same,aggregation suppression score,[7],1.3
same,survival,[8],12.3 (inactive)
NCCS,period change,[9],0.02 h (inactive)
O=C1N(c2ccccc2)c2ccccc2C1(Cc1ccncc1)Cc1ccncc1,period change,[9],0.25 h (inactive)
CC(=O)O[C@]1(C(C)=O)CC[C@H]2[C@@H]3C=C(Cl)C4=CC(=O)[C@@H]5C[C@@H]5[C@]4(C)[C@H]3CC[C@@]21C,period change,[9],0.03 h (inactive)
Oc1ccc(C2CNCCc3c2cc(O)c(O)c3Cl)cc1 (stereo unspecified),period change,[9],0.145 h (inactive)
C[C@H]1O[C@@H](n2cc(F)c(=O)[nH]c2=O)[C@H](O)[C@@H]1O,period change,[9],-0.1 h (inactive)
CCN1CCC[C@H]1CNC(=O)c1c(O)c(Cl)cc(Cl)c1OC,period change,[9],-0.03 h (inactive)
CCCCc1ccc2nc(NC(=O)OC)[nH]c2c1,growth inhibition,[12],1% (inactive)
same,inhibition,[13],26% (inactive)
same,inhibition,[14],-3% (inactive)
same,growth inhibition,[15],98% (active)
same,survival,[8],1 (inactive)
NC1CCN(c2cccc(Cl)n2)CC1,period change,[9],-0.02 h (inactive)
CC(C)NNC(=O)c1ccncc1,fluorescence slope change,[11],97.9% (active)
same,inhibition,[1],12.9%
same,score,[2],1.22
same,cytochrome c release ratio,[4],1.02
same,inhibition of aggregation,[5],71.4%
same,glutamate uptake change,[6],-13.1%
same,inclusion score,[10],2
same,aggregation suppression score,[7],1.22
same,period change,[9],0.33 h (inactive)
same,survival,[8],24.2 (inactive)
C[C@](N)(Cc1ccc(O)cc1)C(=O)O,period change,[9],-0.34 h (inactive)
CCCCOc1cc(C(=O)NCCN(CC)CC)c2ccccc2n1,inhibition,[1],-0.9%
same,score,[2],1.3
same,rescue above control,[3],-3.49
same,cytochrome c release ratio,[4],1.15
same,inhibition of aggregation,[5],50%
same,glutamate uptake change,[6],-13.8%
same,aggregation suppression score,[7],1.32
same,survival,[8],7.17 (inactive)
Cc1nc(N)nc(N)c1-c1ccc(Cl)c(Cl)c1,growth inhibition,[12],-1% (inactive)
same,inhibition,[13],66% (active)
same,inhibition,[14],3% (inactive)
same,growth inhibition,[15],95% (active)
COc1cc2c(Nc3ccc(Br)cc3F)ncnc2cc1OCC1CCN(C)CC1,growth inhibition,[12],16% (inactive)
same,inhibition,[13],10% (inactive)
same,inhibition,[14],5% (inactive)
same,growth inhibition,[15],97% (active)
CCOc1ccc2nc3cc(N)ccc3c(N)c2c1,growth inhibition,[12],70% (active)
same,inhibition,[13],8% (inactive)
same,inhibition,[14],0% (inactive)
same,growth inhibition,[15],98% (active)

# Reference: PubChem BioAssay
